# Screening data as filed in PubChem BioAssay.
# Shown are actives, neighbours in structure and some others; about 12% of the full set was active somewhere.
# BAZ2B inh: inhibitors of human BAZ2B bromodomain | Q9UIF8 | Potency, µM (doses to about 114 µM), without a hit: top-dose activity change, negative = inhibition, usual class: inhibitors | AlphaScreen BAZ2B-H3K14Ac peptide displacement | 360,000 tested, 4.4% active | AID 504333; further: on the % scale 0 is the no-effect control and ±100 the full control effect; nearly all actives have a fitted effect of over 60% in size
#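 Protein-peptide AlphaScreen: BAZ2B 50 nM, b-H3K14Ac 50 nM, 1x PBS pH 7.4 + 0.01% Tween-20. Preincubation 30 min RT; cpd 30 min RT (top 110 uM); beads 20 min RT, light-protected.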
# G9a block: inhibitors of human histone lysine methyltransferase G9a; Q96KQ7; G9a H3K9 monomethylation, AlphaScreen, 2 h; Potency, µM (series often up to 102 µM), for inactives: at the top dose activity, negative = inhibition, usual class: inhibitors; 350,000 tested, 8.8% active; AID 504332; further: on the % scale 0 is the no-effect control and ±100 the full control effect; nearly all actives have a fitted effect of over 75% in size
#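 Compounds were preincubated with 20 nM G9a for 15 min, after which biotinylated H3K9 peptide (500 nM) and SAM (20 uM) started a 2 h room-temperature reaction. Monomethylated product was quantified by antibody-based AlphaScreen chemiluminescence.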
# PLK1 PBD block: inhibitors of human PLK1 polo-box domain binding | P53350 | Plk1 PBD binding of FITC phosphopeptide, fluorescence polarization | Potency, µM, inactives show max response, negative = inhibition, actives largely listed as inhibitors | 360,000 tested, 2.8% active | AID 720504; further: series mostly up to about 57 µM; on the % scale 0 is the no-effect control and ±100 the full control effect; nearly all actives have a fitted effect of over 65% in size
# Target sequence (P53350 whole entry, looked up, the tested form may be a part): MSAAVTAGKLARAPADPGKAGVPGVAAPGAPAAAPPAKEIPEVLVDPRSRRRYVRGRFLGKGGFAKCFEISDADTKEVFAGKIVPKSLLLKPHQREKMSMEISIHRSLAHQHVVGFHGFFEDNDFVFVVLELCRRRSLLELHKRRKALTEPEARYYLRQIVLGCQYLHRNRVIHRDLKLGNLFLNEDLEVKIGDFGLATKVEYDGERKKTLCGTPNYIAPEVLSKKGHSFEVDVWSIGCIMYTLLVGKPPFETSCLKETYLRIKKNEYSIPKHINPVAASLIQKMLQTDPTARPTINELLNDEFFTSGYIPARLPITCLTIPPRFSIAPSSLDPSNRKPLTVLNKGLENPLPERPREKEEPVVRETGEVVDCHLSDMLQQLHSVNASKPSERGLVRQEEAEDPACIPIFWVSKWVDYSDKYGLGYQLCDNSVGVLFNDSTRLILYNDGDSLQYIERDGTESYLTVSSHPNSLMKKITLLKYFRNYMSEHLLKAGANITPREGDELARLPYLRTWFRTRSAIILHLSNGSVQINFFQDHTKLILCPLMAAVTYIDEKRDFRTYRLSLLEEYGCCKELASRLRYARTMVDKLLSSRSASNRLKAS
# JMJD2A Tudor inh: blocks the human JMJD2A Tudor domain; AID 504339; AlphaScreen JMJD2A-Tudor / H3K4me3 peptide binding; Potency, µM (titrated, usually from 114 µM), without a hit: at the top dose activity change, negative = inhibition, usual class: inhibitors; 390,000 tested, 4.4% active; further: on the % scale 0 is the no-effect control and ±100 the full control effect; nearly all actives have a fitted effect of over 50% in size
# HP1b binding inh: blocks HP1-beta chromodomain binding to methylated histone tails; AlphaScreen HP1-beta / biotin-H3K9me3 peptide binding; Potency, µM (series often up to 114 µM), for inactives: at the highest dose activity change, negative = inhibition, hits mostly inhibitors; 390,000 tested, 0.56% active; further: nearly all actives have a fitted effect of over 70% in size
#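 HP1-beta protein (50 nM final) preincubated 30 min at room temperature with biotinylated H3(1-18)K9me3 peptide (50 nM) in PBS pH 7.4, 0.01% Tween-20, then compound added for 30 min. AlphaScreen streptavidin donor/nickel chelate acceptor beads (10 ug/mL final), 30 min dark, luminescence read.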
# Sfp PPTase inh: inhibitors of Bacillus subtilis Sfp phosphopantetheinyl transferase. Potency, µM, inactives show largest response in the series, negative = inhibition, hits mostly inhibitors. Biochemical Sfp PPTase activity, qHTS. AID 1490. 310,000 tested, 3.5% active. Q9F4F7;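 further: the enzyme is Sfp with the accession as filed and its product quenches rhodamine fluorescence; 0% = enzyme reaction without inhibitor and -100% = no enzyme wells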
#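 Step 1, compound plus 15 nM Sfp-PPTase, 15 min, room temperature. Step 2, add rhodamine-CoA (5 uM) and BHQ-2-YbbR (12.5 uM). Step 3, read 525/598 nm fluorescence at 0 and 30 min.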
# * hit, by the source's call; u = inconclusive; x = no result given; [ ] = dose if it differs, or a comment. The call rests on the fitted dose curve; in most records, active means well fitted curve in the direction sought with a large enough effect; inconclusive means small, poorly fitted or top-dose-only effect, or another doubt; inactive means no such curve, though single readings can be large; an effect the other way counts as inactive or inconclusive. Potency means the concentration at half of the fitted maximal effect.
SMILES,BAZ2B inh,G9a block,PLK1 PBD block,JMJD2A Tudor inh,HP1b binding inh,Sfp PPTase inh
O=C1c2ccccc2-c2onc3ccc(Oc4ccccc4)c1c23,u,8.9µM*,26%,u,-27%,1%
COc1ccc2[nH]cc(CCNc3nc(-c4ccc(N(C)C)cc4)nc4ccccc34)c2c1,x,-2%[0.501 µM],x,x,x,18µM*
CC1=CSC2=NC(=O)/C(=C/c3cccc(OC(=O)c4ccco4)c3)C(=N)N12,u,u,-29%,-30%,-7%,6%
CC(=O)Nc1ccc2c(c1)ncn2-c1ccc(C)cc1,-8%,x,-9%,-6%,28%,12%
Cc1ccc(-c2csc(N/N=C/c3ccco3)n2)c(C)c1,-10%,-12%[59 µM],-29%,-21%,u,14%
COc1cc(C(=O)NNC(=O)c2cc(C)[nH]n2)cc(OC)c1OC,-36%,13µM*,-21%,u,-25%,-14%
C/C(CCN1CCCCc2nc(C)c(C)cc21)=N\O[C@H](C)c1cn([C@H](CO)Cc2ccccc2)nn1,-13%,56µM*,x,x,x,-9%
COc1ccc(NC(=O)COCc2cc(-c3cccs3)on2)cc1,5%,-3%[59 µM],x,-8%,20%,x
CN1CCc2cc3c(cc2C(=O)Cc2ccc4c(c2C1)OCO4)OCO3,x,x,x,x,x,1%
O=C(NC1CCCCC1)OC1CC2CC1[C@H]1CCCCN1C2=O (some centres undefined),x,x,-3%,x,x,x
CCC(=O)c1ccc(OC(=O)C2CCN(C3=NS(=O)(=O)c4ccccc43)CC2)cc1,11%,-5%[0.501 µM],-8%,-6%,22%,x
O=S1(=O)N=C(Sc2ccc3c(c2)OCCO3)c2ccccc21,x,x,x,-26%,x,x
Cc1ccc(C(=O)Nc2c(-c3cccs3)nc3cc(C)ccn23)cc1,14%,4%[59 µM],-3%,-7%,24%,-16%
COc1ccc(C(C2C(=O)CC(C)(C)CC2=O)C2C(=O)CC(C)(C)CC2=O)cc1,-16%,45µM*,9.5µM*,-17%,58%,25µM*
CC(C)n1c(=O)c2ccccc2n1CC(=O)N1CCOCC1,x,x,7%,x,x,x
C#CCOCCOCCOCCNc1nc(N2CCN(C(=O)C([C@@H](C)CC)n3cc(C(N)COC(=O)C(F)(F)F)nn3)CC2)nc(N2CCN(C(=O)[C@H](CCCCN)n3cc(C(N)[C@H](C)CC)nn3)CC2)n1 (some centres undefined),x,x,-2%,56µM*,18%,x
CCOC(=O)CSc1nc2sc(C)c(C)c2c(=O)[nH]1,2%,-6%[12.7 µM],0%,16%,62%,-6%
Cc1ccc(S(=O)(=O)c2cc3c(=O)n4ccccc4nc3n(Cc3ccco3)c2=N)cc1C,-46%,u,-12%,-6%,21%,79µM*
CCOC(=O)c1c(S(=O)(=O)N2CCCC(C(=O)NCc3ccc(Cl)cc3)C2)c(C)n(C)c1C (centres undefined),-2%,-2%[59 µM],x,-11%,11%,x
O=S(=O)(/N=C(\Sc1ccc(Cl)cc1)c1ccccc1)c1ccccc1,33%,-2%[12.7 µM],2.7µM*,2%,69%,56µM*
CCCN(CCC)CCOc1cc(C)ccc1C(C)C,u,18µM*,4%,3.2µM*,u,-50%
CCOc1ccc(C2C(=O)N(C3CCCCCC3)CC(=O)N2Cc2ccccc2)cc1OC (centres undefined),-12%,6%[59 µM],x,-18%,54%,x
COc1cccc(C(=O)NN/C(C)=C/C(=O)C(F)(F)C(F)(F)C(F)(F)F)c1,12%,31%[59 µM],27µM*,u,-12%,54%
Cc1ccccc1NC(=O)c1sc2nc3n(c(=O)c2c1C)N=C(c1ccccc1)CS3,u,-32%[59 µM],x,-18%,13%,x
O=C(NCCc1ccccc1)C1CCCN1S(=O)(=O)c1cccc2nsnc12 (centres undefined),-5%,-1%,2%,-2%,30%,8%
SMILES,BAZ2B inh,G9a block,PLK1 PBD block,JMJD2A Tudor inh,HP1b binding inh,Sfp PPTase inh
O=C(COc1cc(Cl)c(Cl)cc1Cl)Nc1ccncc1,9%,16%[12.7 µM],u,89µM*,-10%,0%
O=C(NC(=S)Nc1nc2c(s1)CCCC2)c1ccc(C(=O)c2ccccc2)cc1,-10%,-39%[59 µM],-4%,-26%,-12%,-11%
COc1ccccc1NC(=O)CN1C(=O)c2cccc3cccc1c23,2%,14%[59 µM],x,5%,32%,x
CC(=O)c1cc(C(=O)Nc2cc(C)cc(C)c2)c2ccccn12,-1%,-29%[59 µM],x,-6%,23%,x
Cc1ccc(/C=N/Nc2nc(Cl)c(Cl)cc2Cl)s1,-6%,-28%,1%,7%,42%,22%
COc1ccc(NC(=O)CSc2nc(-c3ccco3)cc(C(F)(F)F)n2)cc1,-7%,-32%[59 µM],x,-10%,28%,x
CN(C)C(=O)C#Cc1ccccc1,0%,0%,-1%,1%,19%,11%
Cc1ccccc1-n1c(C)nnc1SCc1cc(=O)oc2ccc3ccccc3c12,-19%,u,-14%,u,17%,79µM*
CC(=O)c1ccc(NC(=S)N2C(C)CCCC2C)cc1 (centres undefined),11%,50µM*,x,x,x,45µM*
COc1ccc(/C=C2\N=C(C(C)(C)C)OC2=O)c(OC)c1,-15%,-11%[59 µM],2%,-26%,18%[57 µM],14%
Cc1nc2ccccc2nc1OCC(=O)NCc1ccc2c(c1)OCO2,-5%,6%,2.7µM*,u,-11%,-3%
CC12CCC(=O)N1C(C(=O)Nc1nc(-c3ccccc3Cl)cs1)CS2 (centres undefined),-9%,50µM*,-10%,-35%,-3%,x
CC(=O)N1CCN(c2ccc(NC(=O)c3ccc(OCc4ccccc4)cc3)cc2)CC1,-2%,12%[59 µM],15µM*,u,14%,-9%
COc1cccc(-c2nnc3n2N=C(c2c(OC)cccc2OC)CS3)c1OC,x,x,x,-8%,x,4%
Cc1ccccc1-c1nc(S(=O)(=O)c2ccccc2)c(NCCCN2CCOCC2)o1,x,x,-13%,-23%,24%,x
CN1CCN(C2=C(Cl)C(=O)C(c3cnc(N4CCCCC4)s3)=C(Cl)C2=O)CC1,13%,9%[59 µM],3.8µM*,4.5µM*,u,-10%
CC(=O)N1CCC2(CC1)CCN(c1ccc(-c3ccccc3)cc1)CC2,x,-1%[12.7 µM],x,x,x,56µM*
C[C@H](O)CC1=C[C@H](O)[C@@H](C)OC1=O,-1%,17%[59 µM],-3%,-2%,32%,-16%
Cc1ccc(C2=NN=C(NC(=O)CSc3nc(C)cc(C)n3)SC2)cc1,-36%,28µM*,x,x,x,40µM*
CN(C)NC1=CC(=[N+]2CCCC2)CC(C)(C)C1,-11%,u,-1%,-18%,7%,8%
Cc1cc(N2CCN(C)CC2)nc2ccc(NC(=O)Nc3ccccc3Br)cc12,-14%[57.1 µM],u,x,-21%,11%,x
CC1(C)COC(c2ccc3c(c2)OCO3)OC1,x,x,2%,-8%,6%[57 µM],x
Cc1ccc(-c2c(C#N)c(N)n(-c3ccccc3C)c(=O)c2C#N)cc1,x,x,-6%,x,x,x
